# Measured values taken from ChEMBL document CHEMBL3988442, “University of Dundee, Small-Polar-MMV Screening Library” (2021).
# Molecular target: T1, Methionyl-tRNA synthetase, putative (Leishmania donovani (strain BPK282A1)) (UniProt E9BF75)
# T1 sequence (whole entry): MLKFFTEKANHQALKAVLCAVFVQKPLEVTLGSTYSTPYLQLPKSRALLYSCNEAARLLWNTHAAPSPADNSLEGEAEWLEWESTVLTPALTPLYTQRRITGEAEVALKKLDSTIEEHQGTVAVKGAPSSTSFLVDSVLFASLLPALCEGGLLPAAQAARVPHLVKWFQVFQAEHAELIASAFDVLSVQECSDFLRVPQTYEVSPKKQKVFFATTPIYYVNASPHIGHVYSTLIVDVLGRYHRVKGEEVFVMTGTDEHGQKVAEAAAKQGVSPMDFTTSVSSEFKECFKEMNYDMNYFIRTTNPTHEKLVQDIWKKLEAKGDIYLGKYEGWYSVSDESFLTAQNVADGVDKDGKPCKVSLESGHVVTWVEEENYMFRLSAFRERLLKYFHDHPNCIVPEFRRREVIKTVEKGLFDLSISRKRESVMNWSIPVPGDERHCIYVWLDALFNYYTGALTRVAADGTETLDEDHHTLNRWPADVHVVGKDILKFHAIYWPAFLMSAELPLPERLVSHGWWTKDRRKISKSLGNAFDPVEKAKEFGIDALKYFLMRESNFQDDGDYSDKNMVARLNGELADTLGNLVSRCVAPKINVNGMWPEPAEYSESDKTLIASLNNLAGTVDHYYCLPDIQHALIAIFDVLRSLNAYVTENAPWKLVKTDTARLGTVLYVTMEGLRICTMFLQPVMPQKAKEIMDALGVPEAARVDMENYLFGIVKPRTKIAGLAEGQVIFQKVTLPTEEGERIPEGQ
# Assay: Leishmania donovani Methionine tRNA synthetase (LdMetRS):v7. Dose response assay
# Format: functional
# Design: conc 80 nM, time 150 minutes
structure (smiles),measurement,setting,value
Cc1sc2nc(CN(C)Cc3ccc(C(F)(F)F)cc3)nc(N)c2c1C,PXC50,MAX_EFFECT 10.05291005,< 4
same,PXC50,MAX_EFFECT 12.8,< 4
O=C(c1c[nH]cn1)N1CCC(F)(F)C2(CCN(c3cccc(F)c3)C2)C1 (centres undefined),PXC50,MAX_EFFECT 45.5399061,< 4
same,PXC50,MAX_EFFECT 46.11111111,< 4
COC(=O)CCNc1nc(CN2CCCCC2)nc2sc3c(c12)CCC3,PXC50,MAX_EFFECT 7.808564232,< 4.31
same,PXC50,MAX_EFFECT 7.888040712,< 4
CCN(CC)c1ccc2ccc(C(=O)N(C)C)cn12,PXC50,MAX_EFFECT 27.22222222,< 4
same,PXC50,MAX_EFFECT 35.21126761,< 4
Nc1noc2ccc(-c3cnc4ccc(N5CCCCC5)nn34)cc12,PXC50,"BOTTOM 2.074435444, HILLSLOPE 0.92774459, MAX_EFFECT 58.33333333, TOP 100.0",4.06
same,PXC50,"BOTTOM -0.552717408, HILLSLOPE 0.869319648, MAX_EFFECT 51.90839695, TOP 100.0",4.01
Cc1nc(N2CCC(N)C2)c2ccsc2n1 (centres undefined),PXC50,MAX_EFFECT 4.663212435,< 4
same,PXC50,MAX_EFFECT 6.914893617,< 4
Cc1sc2nc(CCN)nc(N3CCS(=O)(=O)CC3)c2c1C,PXC50,MAX_EFFECT 6.266318538,< 4
same,PXC50,MAX_EFFECT 7.049608355,< 4
CCc1nc(N2CCCC(C)C2)c2c3c(sc2n1)CCC3 (centres undefined),PXC50,"BOTTOM 6.332749468, HILLSLOPE 1.241583482, MAX_EFFECT 50.25125628, TOP 77.91036355",4.17
same,PXC50,MAX_EFFECT 49.87714988,< 4
Cc1nc(N2CCCCC2)c2c(-c3cccs3)csc2n1,PXC50,MAX_EFFECT 30.98236776,< 4
same,PXC50,MAX_EFFECT 31.29770992,< 4
FC1(F)CCN(Cc2cccnc2)CC12CCN(c1cnccn1)C2 (centres undefined),PXC50,MAX_EFFECT 4.081632653,< 4
same,PXC50,MAX_EFFECT 6.355140187,< 4
CCN1CCN(c2nc(-c3cccc(OC)c3)cc(C(F)(F)F)n2)CC1,PXC50,MAX_EFFECT 17.85714286,< 4
same,PXC50,MAX_EFFECT 18.43434343,< 4
Cc1nc(NCCC(C)C)c2c3c(sc2n1)CCCC3,PXC50,MAX_EFFECT 30.4,< 4
same,PXC50,MAX_EFFECT 33.86243386,< 4
O=C1NCCCC12CCN(c1nc3c(c(C(F)(F)F)n1)CCCC3)C2 (centres undefined),PXC50,MAX_EFFECT 4.081632653,< 4
same,PXC50,MAX_EFFECT 6.313131313,< 4
CC(=O)N1CCC(NC(=O)c2ccc3ccc(N4CCN(S(C)(=O)=O)CC4)n3c2)CC1,PXC50,"BOTTOM 2.919824671, HILLSLOPE 1.594432626, MAX_EFFECT 67.35849057, TOP 70.74594509",4.9
same,PXC50,"BOTTOM 3.112441615, HILLSLOPE 1.895765793, MAX_EFFECT 63.92694064, TOP 65.42596591",4.95
CC(=O)N1CCN(CC2OB(O)c3ccccc32)CC1 (centres undefined),PXC50,MAX_EFFECT 12.26415094,< 4
same,PXC50,MAX_EFFECT 15.06849315,< 4
O=C(c1cnccn1)N1CCC(F)(F)C2(CCN(c3ccccn3)C2)C1 (centres undefined),PXC50,MAX_EFFECT 7.962962963,< 4
same,PXC50,MAX_EFFECT 7.981220657,< 4
O=C(NCC1(O)CCCCC1)c1cc(=O)c2ccc(F)c(O)c2o1,PXC50,MAX_EFFECT 5.582137161,< 4
same,PXC50,MAX_EFFECT 7.485604607,< 4
